According to PubChem BioAssay (NCATS):
Records with an inconclusive call do not appear. Active and inactive are the calls of the source. Unless noted, calls come from the whole dose curve.

Experiments:
[1] = biological target: Lysosomal acid glucosylceramidase (Homo sapiens) (UniProt P04062); assay: Glucocerebrosidase-p2 (AID 348; in the data active = potency below about 10 µM; note: potency is the fitted concentration of half-maximal effect); conditions: purified GBA, blue fluorogenic substrate, 40 min
How it was run: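 Compounds titrated from 0.6 nM upwards against 0.2 nM enzyme in pH 5.9 citric acid/KH2PO4, taurocholate, tween-20; blue fluorogenic substrate 80 uM, 40 min room temperature, stopped and read Ex 365/Em 440 for AC50.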

[2] = AP1 Signaling Pathway (AID 357; active = well fitted curve in either direction with a large enough effect, not every such curve was filed as active; note: % is set by controls: 0 for no effect and ±100 for the full control effect); conditions: ME-180 AP-1-bla reporter, EGF-induced, beta-lactamase ratio, 5 h; at 7.69 µM (top of the series) unless noted
How it was run: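 In this screen, ME-180 cells in Opti-MEM with 0.5% dialyzed FBS received EC50 EGF and compound titrations for 5 h. AP-1 reporter beta-lactamase was detected via CCF4 ratio, giving AC50 for positive and negative modulators.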

[3] = biological target: Cytochrome P450 1A2 (Homo sapiens) (UniProt P05177); assay: p450-cyp1a2 (AID 410); conditions: recombinant CYP1A2, luciferin-ME demethylation, luminescence; series mostly up to 57 µM; note: potency is the fitted concentration of half-maximal effect;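 for activity change, negative = inhibition: -100% = full effect of reference inhibitor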
How it was run: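 20nM CYP1A2 with 100uM Luciferin-ME (at Km) in 100mM KPO4; compound preincubated 10 min, NADPH regeneration added, 60 min at room temperature. Luciferin quantified by luminescence after detection reagent; normalized to 57 uM furafylline.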

[4] = Stat Signaling Pathway (AID 446; active = well fitted curve in either direction with a large enough effect, not every such curve was filed as active;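 note: ME-180 cervical cancer cells given 40 pM IL-6 alongside compound; SIE-controlled beta-lactamase reporter measured as 460/530 nm FRET emission ratio; % is set by controls: 0 for no effect and ±100 for the full control effect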); conditions: ME-180 SIE beta-lactamase reporter, IL-6 stimulated, 5 h; at 7.69 µM (top of the series) unless noted
How it was run: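 ME-180 cells carrying a SIE-driven beta-lactamase reporter are stimulated with 40 pM IL-6 for 5 h at 37C in the presence of compound. The 460/530 nm FRET substrate ratio is read after 2.5 h at RT. Data are normalised to 300 pM IL-6 and to 125 nM JAK inhibitor controls.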

[5] = biological target: Glucocorticoid receptor (Homo sapiens) (UniProt P04150); assay: GR-EFC Redistribution (AID 451); conditions: CHO-K1 GR-EFC translocation, beta-gal luminescence, 2 h; note: potency is the fitted concentration of half-maximal effect
How it was run: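 CHO-K1 cells expressing nuclear EA and GR-ED fragments of b-gal; compounds titrated up to 46 uM final, 2 h at 37 C. GR nuclear translocation read as complemented b-gal luminescence after 1 h RT detection.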

[6] = biological target: Mitogen-activated protein kinase 10 (Mus musculus) (UniProt Q61831); assay: JNK3 AlphaScreen Assay (AID 530; active = well fitted curve in either direction with a large enough effect, not every such curve was filed as active;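 note: kinase came from lysate of stimulated human HepG2 cells; signal reports phosphorylation of biotinylated GST-cJun 1-79 at Ser73 with 10 µM ATP; % is set by controls: 0 for no effect and ±100 for the full control effect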); conditions: JNK3 lysate, c-Jun phosphorylation; series mostly up to 57.1 µM
How it was run: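 Pre-activated (IL-1β/TNFα) JNK3 in HepG2 lysates phosphorylates biotin-GST-cJun(1-79), 10 uM ATP; anti-phospho-cJun(Ser73) AlphaScreen read at room temperature, pH 7.6 Tris buffer. Compounds pre-incubated 15 min as titrations.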

[7] = biological target: 3',5'-cyclic-AMP phosphodiesterase 4B (Homo sapiens) (UniProt Q07343); assay: qHTS Assay for Inhibitors of PDE-IV (AID 607; active = well fitted activation curve with a large enough effect in the main read-out, with a control signal flat, not every such curve was filed as active; note: % of control where 0% means no effect); conditions: HEK293 ACTOne CNG channel cells, membrane potential fluorescence; series mostly up to 22.9 µM
How it was run: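 HEK293 ACTOne cells with CNG channel (1000/well), endogenous PDE4; membrane potential dye, compounds up to 22.9 uM final. Fluorescence Ex 535/Em 590; RO 20-1724 (100 uM final) as reference.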

[8] = biological target: Cytochrome P450 3A4 (Homo sapiens) (UniProt P08684); assay: qHTS Assay for Inhibitors and Substrates of Cytochrome P450 3A4 (AID 884; active = well fitted curve in the direction sought with a large enough effect; an effect the other way counts as inactive or inconclusive; note: % is set by controls: 0 for no effect and ±100 for the full control effect; nearly all actives have a fitted effect of over 50% in size); conditions: recombinant CYP3A4, Luciferin-PPXE luminescence; series mostly up to 57.1 µM
How it was run: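 20 nM human CYP3A4 with 25 uM Luciferin-PPXE (at KM) in 200 mM KPO4, preincubated 10 min with compound; NADPH regeneration started a 60 min RT reaction. Luciferin detected by luminescence, normalized to 57 uM ketoconazole as full inhibition.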

[9] = biological target: Cytochrome P450 3A4 (Homo sapiens) (UniProt P08684); assay: qHTS Assay for Activators of Cytochrome P450 3A4 (AID 885; active = well fitted curve in the direction sought with a large enough effect; an effect the other way counts as inactive or inconclusive; note: nearly all actives have a fitted effect of over 65% in size; note: potency is the fitted concentration of half-maximal effect); conditions: recombinant CYP3A4, Luciferin-PPXE luminescence, 60 min; series mostly up to 57.1 µM
How it was run: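 Human CYP3A4 (20 nM) with Luciferin-PPXE at 25 uM (its KM) in 200 mM KPO4; 10 min compound preincubation, then NADPH regeneration and 60 min reaction at RT. Luciferin read by luminescence; normalized to 57 uM ketoconazole full inhibition.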

[10] = biological target: Cytochrome P450 2D6 (Homo sapiens) (UniProt P10635); assay: qHTS Assay for Inhibitors and Substrates of Cytochrome P450 2D6 (AID 891; active = well fitted curve in the direction sought with a large enough effect; an effect the other way counts as inactive or inconclusive; note: potency is the fitted concentration of half-maximal effect; nearly all actives have a fitted effect of over 60% in size); conditions: recombinant CYP2D6, luciferin-ME EGE luminescence; series mostly up to 57.1 µM
How it was run: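 Human CYP2D6 (5 nM) with 30 uM Luciferin-ME EGE (at Km) in 100 mM KPO4, compound preincubated 10 min, then NADPH regeneration system for 60 min at room temperature. Luciferin read by luminescence; normalized to 1.43 uM quinidine.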

[11] = qHTS Assay for Lipid Storage Modulators (AID 1519); conditions: Drosophila S3 cells, BODIPY lipid droplet/cell ratio, laser cytometry, cells loaded with oleic acid; for activity change, negative = inhibition: at 57.5 µM (top of the series)
How it was run: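 Cells seeded at 5,000 per well were treated with compounds over a concentration series and loaded with oleic acid (400 uM, as added). Lipid droplet fluorescence (488 nm excitation, 500-530 nm channel) was read by laser-scanning cytometry and normalized to 20 uM Triacsin C.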

[12] = Primary qHTS for small molecule stabilizers of the endoplasmic reticulum resident proteome: Secreted ER Calcium Modulated Protein (SERCaMP) assay (AID 1508630; active = well fitted curve in the direction sought with a large enough effect; an effect the other way counts as inactive or inconclusive; note: % is set by controls: 0 for no effect and ±100 for the full control effect); conditions: SH-SY5Y GLuc-SERCaMP (Gaussia luciferase released on ER calcium loss) secretion, thapsigargin, luminescence; series mostly up to 38.4 µM
How it was run: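 GLuc-SERCaMP-expressing SH-SY5Y cells, pretreated 16 h with compound, are challenged with thapsigargin to empty ER calcium stores; after 4 h, coelenterazine is added directly to the medium and luminescence is imaged.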

[13] = biological target: Cytochrome P450 2C9 (Homo sapiens) (UniProt P11712); assay: qHTS Assay for Inhibitors and Substrates of Cytochrome P450 2C9 (AID 883; active = well fitted curve in the direction sought with a large enough effect; an effect the other way counts as inactive or inconclusive; note: nearly all actives have a fitted effect of over 60% in size; note: potency is the fitted concentration of half-maximal effect); conditions: recombinant CYP2C9, luciferin-H luminescence, 60 min; series mostly up to 57.1 µM
How it was run: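 Human CYP2C9 (10nM) with Luciferin-H at 100uM (its KM) in 25mM KPO4; compound preincubated 10 min at 37C, then NADPH regeneration for 60 min at 37C. Luciferin read by luminescence after detection reagent; normalized to 57uM sulphaphenazole as full inhibition.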

[14] = biological target: Cytochrome P450 2C19 (Homo sapiens) (UniProt P33261); assay: qHTS Assay for Inhibitors and Substrates of Cytochrome P450 2C19 (AID 899; active = well fitted curve in the direction sought with a large enough effect; an effect the other way counts as inactive or inconclusive; note: potency is the fitted concentration of half-maximal effect; nearly all actives have a fitted effect of over 60% in size); conditions: recombinant CYP2C19, luciferin-H EGE luminescence; series mostly up to 57.1 µM
How it was run: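 5 nM human CYP2C19 with 10uM Luciferin-H EGE (at KM) in 50mM KPO4, compound preincubated 10 min at 37C, then NADPH regeneration for 60 min at 37C. Luciferin read by luminescence after detection reagent; normalized to 57uM ketoconazole as full inhibition.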

[15] = qHTS Assay for Identification of Small Molecule Agonists for Hypoxia Response Element Signaling Pathway (AID 914; active = well fitted activation curve with a large enough effect in the signal ratio, with a control signal flat, not every such curve was filed as active; the % refers to the signal ratio; note: % of control where 0% means no effect); conditions: ME-180 HRE-bla reporter, beta-lactamase ratio, CoCl2, 17 h; activation: stronger effect = higher value
How it was run: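 ME-180 cells carrying an HRE-driven beta-lactamase reporter were treated with compounds in a titration series plus an EC50 level of CoCl2 for 17 h at 37 degrees Celsius; CCF4 readout as the 460nm/530nm ratio gave AC50 values.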

[16] = measured here: cell count channel max response
[17] = measured here: lipid channel max response

Sequence of Cytochrome P450 1A2 (Homo sapiens) (P05177 whole entry, looked up): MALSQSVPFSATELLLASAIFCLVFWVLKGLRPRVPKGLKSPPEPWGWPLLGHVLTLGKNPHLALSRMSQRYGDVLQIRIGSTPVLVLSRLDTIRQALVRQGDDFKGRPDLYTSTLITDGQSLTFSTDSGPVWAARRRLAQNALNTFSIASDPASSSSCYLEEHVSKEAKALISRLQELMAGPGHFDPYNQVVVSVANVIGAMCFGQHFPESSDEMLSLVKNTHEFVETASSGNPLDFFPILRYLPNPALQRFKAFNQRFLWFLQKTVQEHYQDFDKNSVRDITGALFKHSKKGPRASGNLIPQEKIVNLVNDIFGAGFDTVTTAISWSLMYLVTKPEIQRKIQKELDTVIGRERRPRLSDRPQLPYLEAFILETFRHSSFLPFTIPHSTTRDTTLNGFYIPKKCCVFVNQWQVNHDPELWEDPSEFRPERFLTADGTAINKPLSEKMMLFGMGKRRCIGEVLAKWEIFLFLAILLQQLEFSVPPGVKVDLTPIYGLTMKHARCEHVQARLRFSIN
Sequence of Cytochrome P450 3A4 (Homo sapiens) (P08684 whole entry, looked up): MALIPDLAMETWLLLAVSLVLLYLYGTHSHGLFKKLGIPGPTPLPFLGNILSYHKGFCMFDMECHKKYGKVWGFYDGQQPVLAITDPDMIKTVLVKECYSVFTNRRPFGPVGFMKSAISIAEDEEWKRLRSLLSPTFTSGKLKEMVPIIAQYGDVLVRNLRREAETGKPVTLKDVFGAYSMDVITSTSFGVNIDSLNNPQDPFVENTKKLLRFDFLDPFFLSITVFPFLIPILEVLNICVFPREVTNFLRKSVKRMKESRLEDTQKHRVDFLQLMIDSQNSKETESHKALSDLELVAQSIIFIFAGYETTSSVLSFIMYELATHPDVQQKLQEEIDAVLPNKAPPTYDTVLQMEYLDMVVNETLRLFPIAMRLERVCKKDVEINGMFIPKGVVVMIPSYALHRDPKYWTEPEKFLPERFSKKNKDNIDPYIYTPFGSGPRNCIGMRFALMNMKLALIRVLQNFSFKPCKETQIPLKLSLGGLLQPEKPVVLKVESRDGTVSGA
Sequence of 3',5'-cyclic-AMP phosphodiesterase 4B (Homo sapiens) (Q07343 whole entry, looked up): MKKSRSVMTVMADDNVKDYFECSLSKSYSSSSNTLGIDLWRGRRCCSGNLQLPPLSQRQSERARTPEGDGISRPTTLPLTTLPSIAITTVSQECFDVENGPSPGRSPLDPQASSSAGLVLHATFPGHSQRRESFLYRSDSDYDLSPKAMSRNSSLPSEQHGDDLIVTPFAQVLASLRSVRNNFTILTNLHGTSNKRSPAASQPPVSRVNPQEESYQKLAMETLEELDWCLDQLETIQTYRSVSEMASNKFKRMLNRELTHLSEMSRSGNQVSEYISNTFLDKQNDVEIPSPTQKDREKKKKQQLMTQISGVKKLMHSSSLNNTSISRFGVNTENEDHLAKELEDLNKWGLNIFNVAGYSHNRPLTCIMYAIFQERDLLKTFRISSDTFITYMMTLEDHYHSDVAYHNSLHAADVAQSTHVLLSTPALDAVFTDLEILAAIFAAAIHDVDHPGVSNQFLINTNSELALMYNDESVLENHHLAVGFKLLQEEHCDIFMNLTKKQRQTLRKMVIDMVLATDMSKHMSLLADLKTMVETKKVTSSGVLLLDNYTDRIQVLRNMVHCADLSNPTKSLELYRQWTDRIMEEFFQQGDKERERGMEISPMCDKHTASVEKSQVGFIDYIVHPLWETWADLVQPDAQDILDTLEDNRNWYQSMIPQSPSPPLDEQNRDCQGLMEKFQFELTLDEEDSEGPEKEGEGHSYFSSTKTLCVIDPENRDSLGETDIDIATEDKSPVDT
Sequence of Lysosomal acid glucosylceramidase (Homo sapiens) (P04062 whole entry, looked up): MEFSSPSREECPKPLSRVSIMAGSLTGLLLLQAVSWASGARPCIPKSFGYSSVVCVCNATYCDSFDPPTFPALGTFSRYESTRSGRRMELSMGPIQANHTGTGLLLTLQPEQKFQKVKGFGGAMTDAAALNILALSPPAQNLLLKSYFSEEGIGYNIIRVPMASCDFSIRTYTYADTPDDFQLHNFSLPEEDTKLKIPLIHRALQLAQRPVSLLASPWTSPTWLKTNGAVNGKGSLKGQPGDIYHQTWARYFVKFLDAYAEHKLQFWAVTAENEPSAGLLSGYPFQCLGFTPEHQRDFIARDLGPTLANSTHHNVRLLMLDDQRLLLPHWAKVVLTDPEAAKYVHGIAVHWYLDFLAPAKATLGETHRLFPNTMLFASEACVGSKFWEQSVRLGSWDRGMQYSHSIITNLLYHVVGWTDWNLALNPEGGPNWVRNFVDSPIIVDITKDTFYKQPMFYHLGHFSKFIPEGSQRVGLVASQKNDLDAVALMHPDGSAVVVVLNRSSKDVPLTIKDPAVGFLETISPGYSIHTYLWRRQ
Sequence of Glucocorticoid receptor (Homo sapiens) (P04150 whole entry, looked up, the tested form may be a part): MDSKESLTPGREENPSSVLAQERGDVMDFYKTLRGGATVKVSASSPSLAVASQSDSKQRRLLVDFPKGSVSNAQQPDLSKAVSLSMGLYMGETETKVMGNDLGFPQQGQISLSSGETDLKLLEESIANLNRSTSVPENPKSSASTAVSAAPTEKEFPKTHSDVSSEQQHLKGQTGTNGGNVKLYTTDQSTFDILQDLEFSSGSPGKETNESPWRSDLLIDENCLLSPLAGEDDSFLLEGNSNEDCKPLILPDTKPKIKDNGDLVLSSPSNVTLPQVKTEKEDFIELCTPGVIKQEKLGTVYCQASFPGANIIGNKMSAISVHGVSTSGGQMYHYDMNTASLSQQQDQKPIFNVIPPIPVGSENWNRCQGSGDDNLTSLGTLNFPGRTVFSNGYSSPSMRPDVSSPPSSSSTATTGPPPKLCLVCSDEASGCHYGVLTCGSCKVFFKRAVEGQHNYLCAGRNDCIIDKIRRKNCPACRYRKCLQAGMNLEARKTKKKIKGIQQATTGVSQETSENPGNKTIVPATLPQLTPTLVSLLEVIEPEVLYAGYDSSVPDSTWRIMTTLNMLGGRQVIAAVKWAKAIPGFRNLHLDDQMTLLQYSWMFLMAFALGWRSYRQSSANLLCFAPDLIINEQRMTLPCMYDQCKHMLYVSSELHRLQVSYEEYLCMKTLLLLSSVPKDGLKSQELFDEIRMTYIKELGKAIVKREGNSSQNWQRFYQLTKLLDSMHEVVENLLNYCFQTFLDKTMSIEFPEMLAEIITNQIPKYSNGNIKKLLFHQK
Sequence of Cytochrome P450 2C9 (Homo sapiens) (P11712 whole entry, looked up): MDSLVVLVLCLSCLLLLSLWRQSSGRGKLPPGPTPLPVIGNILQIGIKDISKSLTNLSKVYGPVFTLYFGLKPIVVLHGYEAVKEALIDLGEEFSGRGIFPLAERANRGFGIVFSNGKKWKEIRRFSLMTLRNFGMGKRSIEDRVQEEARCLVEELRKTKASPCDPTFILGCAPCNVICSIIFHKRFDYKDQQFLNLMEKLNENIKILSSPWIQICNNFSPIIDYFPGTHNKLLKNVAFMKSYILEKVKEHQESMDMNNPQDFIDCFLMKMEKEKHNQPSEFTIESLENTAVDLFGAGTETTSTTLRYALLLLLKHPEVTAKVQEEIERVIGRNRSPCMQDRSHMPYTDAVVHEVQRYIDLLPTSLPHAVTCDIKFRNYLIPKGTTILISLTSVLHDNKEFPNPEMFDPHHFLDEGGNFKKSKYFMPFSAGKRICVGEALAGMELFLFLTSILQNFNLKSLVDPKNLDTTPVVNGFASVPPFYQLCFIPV
Sequence of Cytochrome P450 2C19 (Homo sapiens) (P33261 whole entry, looked up): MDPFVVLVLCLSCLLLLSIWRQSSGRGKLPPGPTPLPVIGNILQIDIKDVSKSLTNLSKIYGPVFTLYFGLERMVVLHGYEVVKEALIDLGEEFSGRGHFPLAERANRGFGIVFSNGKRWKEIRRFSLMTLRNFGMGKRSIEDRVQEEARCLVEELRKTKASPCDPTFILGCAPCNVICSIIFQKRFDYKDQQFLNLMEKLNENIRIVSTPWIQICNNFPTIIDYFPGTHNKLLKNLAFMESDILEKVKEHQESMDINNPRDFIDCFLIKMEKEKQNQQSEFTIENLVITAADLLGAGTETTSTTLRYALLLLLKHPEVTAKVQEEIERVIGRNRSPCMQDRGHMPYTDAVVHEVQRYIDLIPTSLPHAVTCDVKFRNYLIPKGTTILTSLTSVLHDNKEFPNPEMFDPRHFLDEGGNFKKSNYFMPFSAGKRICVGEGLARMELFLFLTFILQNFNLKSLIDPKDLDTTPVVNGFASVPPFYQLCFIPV
Sequence of Cytochrome P450 2D6 (Homo sapiens) (P10635 whole entry, looked up): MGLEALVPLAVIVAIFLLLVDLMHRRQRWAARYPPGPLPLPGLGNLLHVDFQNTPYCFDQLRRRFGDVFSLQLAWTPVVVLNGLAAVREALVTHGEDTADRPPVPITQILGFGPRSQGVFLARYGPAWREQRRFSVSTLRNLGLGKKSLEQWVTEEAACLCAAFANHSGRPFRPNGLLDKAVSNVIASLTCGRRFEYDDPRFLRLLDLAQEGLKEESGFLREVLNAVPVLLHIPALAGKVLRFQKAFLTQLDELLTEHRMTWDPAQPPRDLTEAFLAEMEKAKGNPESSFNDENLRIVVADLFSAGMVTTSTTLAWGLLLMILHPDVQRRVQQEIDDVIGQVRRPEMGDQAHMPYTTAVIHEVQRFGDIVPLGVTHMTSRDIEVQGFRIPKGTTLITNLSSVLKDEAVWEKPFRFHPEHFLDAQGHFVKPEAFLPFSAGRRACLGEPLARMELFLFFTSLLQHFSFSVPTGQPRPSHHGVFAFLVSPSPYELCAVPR

Row | Structure (SMILES) | Potency [1] | activity change, negative = inhibition [2] | Potency [3] | activity, negative = inhibition [4] | Potency [5] | Potency [6] | Potency [7] | Potency [8] | Potency [9] | Potency [10] | activity change, negative = inhibition [11] | max response [11, 16] [%] | max response [11, 17] [%] | outcome [12] | Potency [13] | Potency [14] | activation [15]
1 | O=C(c1ccco1)N1CCC2(CC1)CCN(C(c1ccccc1)c1ccccc1)CC2 | > 11.4 µM (inactive) | 0.867% (inactive) | inactive | -7.63% (inactive) | > 46 µM (inactive) | inactive | inactive | inactive | 12.6 µM (active) | 5.01 µM (active) | 3.39% (inactive) | 7.88 | 15 | inactive | – | – | –
2 | Cn1cccc1C(=O)N1CCC2(CC1)CN(c1ccccn1)C2 | > 11.4 µM (inactive) | 2.02% (inactive) | inactive | -6.36% (inactive) | > 46 µM (inactive) | inactive | inactive | inactive | 12.6 µM (active) | – | 5.7% (inactive) | 7.05 | 13.8 | inactive | – | – | –
3 | Cn1cccc1C(=O)N1CCC2(CC1)CN(c1ccncc1)C2 | > 11.4 µM (inactive) | -6.05% (inactive) | inactive | -3.69% (inactive) | > 46 µM (inactive) | inactive | inactive | – | – | – | 2.57% (inactive) | 0.464 | 4.51 | inactive | 5.01 µM (active) | 1.26 µM (active) | –
4 | O=C(Nc1ccccc1)N1CCCC2(CCN(S(=O)(=O)c3ccccc3)CC2)C1 | > 11.4 µM (inactive) | -18.5% (inactive) | 15.8 µM (active) | -7.13% (inactive) | > 46 µM (inactive) | inactive | inactive | – | inactive | – | 0.932% (inactive) | 19.2 | 22 | inactive | – | – | –
5 | CC(C)CN1CCCC2(CCN(C(=O)c3cccn3C)CC2)C1 | > 11.4 µM (inactive) | -3.67% (inactive) | inactive | 12.4% (inactive) | > 46 µM (inactive) | inactive | inactive | – | inactive | – | 6.1% (inactive) | 16.8 | 26.5 | inactive | – | – | –
6 | COC(=O)N1CCC2(CCCN(Cc3nccs3)C2)CC1 | > 11.4 µM (inactive) | -9.45% (inactive) | inactive | -5.19% (inactive) | > 46 µM (inactive) | inactive | inactive | – | inactive | – | 5.26% (inactive) | 2.22 | 10.9 | inactive | – | – | –
7 | Cc1noc(C)c1C(=O)N1CCC2(CCN(Cc3ccccc3)CC2)CC1 | > 11.4 µM (inactive) | 6.02% (inactive) | inactive | 1% (inactive) | > 46 µM (inactive) | inactive | inactive | – | – | – | 0.801% (inactive) | 19.5 | 22 | inactive | inactive | – | -10.3% (inactive)
